High-throughput results as filed in PubChem BioAssay.
A selection: hits, their analogues and other compounds. The true share with any hit is near 3.5%.
TWEAK Fn14 block: inhibitors of TWEAK-Fn14 interaction signaling; TWEAK-stimulated Fn14 reporter cells, luciferase luminescence, 8 h; inhibition, % at 10 µM; hit rate 2% among 360,000; AID 1159606; in the data active means inhibition above about 50%
TROY NFkB inh: inhibitors of TROY-dependent NF-kB signaling. Q293 LMP1-TROYcd NF-kB luciferase reporter, 4 h. inhibition, % at 10 µM. hit rate 0.98% among 360,000. AID 1347056;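 active means compounds whose plate-normalised and pattern-corrected inhibition of the luciferase reporter signal at the single screening dose is 50% or more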
TRAIL sens C8: caspase-8 TRAIL sensitization. NB7+C8 cells + TRAIL, ATPlite viability luminescence. inhibition (viability loss, TRAIL sensitization), % at 10 µM. hit rate 1% among 360,000. AID 624354;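 active means compounds causing at least 50% loss of cell viability in the single-dose screen, relative to plate controls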
HSP90 refold inh: inhibitors of HSP90 luciferase refolding in rabbit reticulocyte lysate; luciferase refolding luminescence, 3 h; inhibition, % at 5.6 µM; hit rate 0.91% among 290,000;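 active means inhibition above the screen-wide mean plus 3 SD, computed separately per campaign, cut at about 16% in these data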;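 further: inhibitors lower the luminescence because luciferase stays unfolded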
Platelet DG rel: modulates dense granule release in human platelets | human platelet-rich plasma, SFLLRN dense granule ATP release, luminescence | AID 1663 | inhibition, %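 (compounds screened at 7.5 µM in platelet-rich plasma)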 | hit rate 0.22% among 300,000;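 active means mean replicate score, as percent of positive control, at or above 50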
PPC-1+TRAIL kill: kills PPC-1 cancer cells in the presence of TRAIL; hit rate 0.41% among 220,000; PPC-1 cells + TRAIL, ATPLite viability luminescence; cell killing (% activity), % at 4 µM or 5 µM; AID 1443;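 active means cell killing above 50% in the first pass at 4 µM, then a duplicate retest at 5 µM averaging 50% or more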
Each line names hits and unclear results; the compound was inactive in the other large screens.

COc1cc(/C=N/NC(=O)c2cccs2)ccc1O	none
CC12CCC(C(=O)Nc3nc4ccccc4s3)(OC1=O)C2(C)C (centres undefined)	none
CN(CC(=O)Nc1cccc(F)c1)C(=O)c1csc2c1CCCC2	none (no result: HSP90 refold inh, PPC-1+TRAIL kill)
Cc1ccc(C)n1-c1ccc(C(=O)NN)s1	none
CC(C)CC(=O)Nc1ccc(-c2nc3ccccc3c(=O)[nH]2)cc1	TWEAK Fn14 block 60.8
Cc1ccnc(N2C(=O)c3ccccc3C2O)c1 (centres undefined)	Platelet DG rel 69
COc1ccc(-c2cc3ccc(OCC(N)=O)cc3oc2=O)cc1OC	none (no result: PPC-1+TRAIL kill)
CCCCCc1c2c(cc(O)c1C(=O)O)OC(=O)c1c(cc(OC)cc1C(=O)CCCC)O2	TROY NFkB inh 62.5
CCOC(=O)COc1ccc(Br)cc1/C=C/c1[nH]c(=O)[nH]c(=O)c1[N+](=O)[O-]	TWEAK Fn14 block 62.0
CCc1ccccc1NC(=O)CNC(=O)CCC(=O)c1cc(C)sc1C	none (no result: HSP90 refold inh, Platelet DG rel, PPC-1+TRAIL kill)
CC(=O)Oc1ccc(C(=O)Nc2ccc(C3(C#N)CCCC3)cc2)cc1	none (no result: PPC-1+TRAIL kill)
O=C(NCc1ccncc1)Nc1ccc2c(c1)OCO2	none
CN(CC(=O)N1CCN(c2ccccn2)CC1)S(=O)(=O)c1ccc(Br)cc1	TWEAK Fn14 block 92.0 (no result: TROY NFkB inh)
COc1ccc(C(=O)NN(C)c2nc(C(F)(F)F)nc3ccccc23)cc1	TWEAK Fn14 block 52, TROY NFkB inh 55
CN1/C(=C\C(=O)Nc2ccc(Br)cc2)C(C)(C)c2ccccc21	none
C[C@@H](NC(=O)c1ncn2c1c(=O)[nH]c1ccc(Br)cc12)c1ccccc1	TRAIL sens C8 69 (no result: HSP90 refold inh, Platelet DG rel, PPC-1+TRAIL kill)
COc1cc(C(=O)Oc2ccccc2/C=N/NC(=O)c2ccc(C)c(Cl)c2)cc(OC)c1OC	PPC-1+TRAIL kill 52.3
COc1ccc(-c2nc(-c3ccccn3)ncc2S(C)(=O)=O)cc1	none
CCN(CC)c1ccc(N)cc1	TRAIL sens C8 60.4 (no result: HSP90 refold inh, Platelet DG rel, PPC-1+TRAIL kill)
CCc1ccc(NC(=O)c2[nH]c(C)c(C(C)=O)c2C)cc1	none (no result: PPC-1+TRAIL kill)
O=C(OCC#CCSc1nnc(-c2cccc3ccccc23)o1)c1cnc[nH]1	none (no result: HSP90 refold inh, Platelet DG rel, PPC-1+TRAIL kill)
Cc1ccc(C(=O)CSc2nccn2-c2ccccc2)cc1	TROY NFkB inh 50.7
COc1ccc(C(=O)NC2=NCCS2)cc1	none (no result: PPC-1+TRAIL kill)
CCCCCCc1cc2cc(-c3nnc(-c4ccccc4O)o3)c(=O)oc2cc1O	TWEAK Fn14 block 55
Cn1ccc2c(-c3cccc(C=O)c3)cc3c(c21)C1CCC3C1 (centres undefined)	TROY NFkB inh 65 (no result: HSP90 refold inh, Platelet DG rel, PPC-1+TRAIL kill)
CC1(C)C(=O)C2(C(=O)NCc3ccccc3)CCC1C2 (centres undefined)	HSP90 refold inh 16.5
O=C(CSc1ccc(-c2ccccn2)nn1)c1ccc([N+](=O)[O-])cc1	none
Fc1ccccc1N=C1NN=C(c2ccccc2)CS1	TWEAK Fn14 block 67
COc1cc(C2SC(C)C(=O)N2CCc2ccccc2)cc(OC)c1OC (centres undefined)	none
Cc1cccc(-c2nc(C#N)c(NCC3CCCO3)o2)c1 (centres undefined)	none
COc1cc(C(=O)N/N=C/c2ccc(OC(=O)c3cccc(C)c3)cc2)ccc1O	TROY NFkB inh 51.3 (no result: PPC-1+TRAIL kill)
CCOc1ccc(OCC)c(NC(=O)c2nnn(CC(=O)Nc3cc(C)cc(C)c3)c2N)c1	none (no result: PPC-1+TRAIL kill)
COC(=O)/C=C/C(=O)Nc1cccc(C(F)(F)F)c1	TWEAK Fn14 block 51.4
Nc1cc(=O)[nH]c(=O)n1CCCc1ccccc1	none (no result: PPC-1+TRAIL kill)
Cn1c(=O)c2cc(NC(=O)OCCF)ccc2n1Cc1cccc(C(F)(F)F)c1	none (no result: HSP90 refold inh, Platelet DG rel, PPC-1+TRAIL kill)
CC(C)(C)c1ccc(/C=N/Nc2nncn2N)cc1	none (no result: PPC-1+TRAIL kill)
COc1ccc(-c2noc(CCC(=O)N3CCN(c4ccccc4C(F)(F)F)CC3)n2)cc1	none (no result: HSP90 refold inh, Platelet DG rel, PPC-1+TRAIL kill)
CCOC(=O)CNS(=O)(=O)c1ccc(S(=O)(=O)NC2CC2)cc1	none (no result: PPC-1+TRAIL kill)
COc1ccccc1N1CCN(C(=O)CSc2ncccc2-c2nc3ccccc3[nH]2)CC1	TWEAK Fn14 block 56, HSP90 refold inh 22
